Experimental data reported in PubChem BioAssay (NCI).
Compounds without any hit were thinned out: in the full panel of roughly 79,000, 15% have a hit. No stated cut-off is given here; in the data, active means growth inhibition above about 70%; inactive means the rest.

Assays:
[1] = NCI Yeast Anticancer Drug Screen. Data for the rad50 strain (AID 155);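 further: 0% = growth of vehicle-only cultures of the same strain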; settings: S. cerevisiae rad50 strain growth inhibition; at 50.0 µM; active compounds read high
Procedure, shortened: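 A DNA repair-deficient yeast mutant serves as the test organism; compound-induced growth inhibition is calculated against vehicle-treated cells.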

[2] = NCI Yeast Anticancer Drug Screen. Data for the mec2-1 strain (AID 157); settings: S. cerevisiae mec2-1 strain, at 50.0 µM, active compounds read high
Procedure, shortened: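 Compounds were applied to mec2-1 yeast cells. Their growth was then compared with that of vehicle-treated cultures to give growth inhibition.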

[3] = NCI Yeast Anticancer Drug Screen. Data for the sgs1 mgt1 strain (AID 161);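 further: 0% = growth of cultures given vehicle only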; settings: S. cerevisiae sgs1 mgt1 strain, at 50.0 µM, active compounds read high
Procedure, shortened: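 Compounds are added to genetically altered yeast, and growth is compared with cultures given vehicle alone to give percent inhibition.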

[4] = NCI Yeast Anticancer Drug Screen. Data for the cln2 rad14 strain (AID 165);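 further: 0% = growth equal to vehicle treated cultures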; settings: S. cerevisiae cln2 rad14 strain, at 50.0 µM, active compounds read high
Procedure, shortened: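 Strain: cln2 rad14 yeast, altered in cell cycle control and DNA damage repair. Read-out: growth inhibition vs vehicle.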

[5] = NCI Yeast Anticancer Drug Screen. Data for the bub3 strain (AID 167); settings: S. cerevisiae bub3 mutant strain, at 50.0 µM, active compounds read high
Procedure, shortened: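 Inhibition values come from growth of compound-treated mutant yeast normalised to vehicle-treated controls.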

[6] = NCI Yeast Anticancer Drug Screen. Data for the mlh1 rad18 strain (AID 175); settings: S. cerevisiae mlh1 rad18 strain growth inhibition; at 50.0 µM; active compounds read high
Procedure, shortened: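 A repair-deficient yeast strain is exposed to test compound, and growth is scored relative to vehicle-treated controls.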

Measured: growth inhibition

CCCCCC(=O)OCCC1CCCCC1
inactive: [1] 25.6% | [2] 9.3% | [3] 18.7% | [4] -6.7% | [5] 11.6% | [6] 31.2%

CCOc1ccc(C(=O)NCC(C)C)cc1
inactive: [1] -1.2% | [2] 2.4% | [3] 26.6% | [4] -14.1% | [5] 9% | [6] -13.7%

NNc1ncccn1
inactive: [1] 6.45% | [2] -1.15% | [3] 31.4% | [4] -3.35% | [5] -10% | [6] -0.75%

Cn1c(=O)c2nc3c(=O)n(C)c(=O)n(C)c3nc2n(C)c1=O
inactive: [1] -8% | [2] -11.2% | [3] -17.2% | [4] -6.9% | [5] -13.7% | [6] -2.25%

CCCCOC(=O)c1ccc(NC(=O)CCl)cc1
inactive: [1] 28.6% | [2] 18.8% | [3] 43.1% | [4] 12.5% | [5] 13.8% | [6] 43.4%

CC(=O)NC(CCC(=O)c1ccccc1)C(=O)O (centres undefined)
inactive: [1] 18.1% | [2] -4.95% | [3] 17.3% | [4] 5.05% | [5] 0% | [6] 16%

Cc1ccc(C)c(CN(C)C)c1O
inactive: [1] -0.8% | [2] -1.45% | [3] 4.9% | [4] 25.1% | [5] -11.1% | [6] 22.9%

CC(=O)N(C(C)=O)c1ccc(C)cc1
inactive: [1] -13.7% | [2] -18.9% | [3] -14.7% | [4] -9.75% | [5] -11.2% | [6] -13.9%

NNC(=O)CCCCl
inactive: [1] -10.5% | [2] -15.7% | [3] -11.5% | [4] 2.75% | [5] -21.3% | [6] -0.2%

CC1(C)OC(=O)CC1=O
inactive: [1] 4.6% | [2] -2.45% | [3] 0.55% | [4] 3.65% | [5] 1.8% | [6] -3.2%

Cc1ccc(C)c2c1CCC2=O
inactive: [1] 3.9% | [2] 3.85% | [3] 13.8% | [4] -19.2% | [5] 3.85% | [6] 13.3%

O=C(NCc1ccccc1)c1cccc([N+](=O)[O-])c1
inactive: [1] 5.05% | [2] 18.1% | [3] 19.9% | [4] -47% | [5] 22.9% | [6] 15.6%

CC(C)Sc1ncnc2nc[nH]c12
inactive: [1] 2.4% | [2] 1.1% | [3] -3.05% | [4] -0.9% | [5] 18.9% | [6] 2.5%

CCOC(=O)C1(N)CCCCC1
inactive: [1] 10.3% | [2] 0.45% | [3] 11.1% | [4] -9.85% | [5] 13% | [6] 11.8%

COc1ccc(-c2csc(NC(=O)Nc3nc(-c4ccc(OC)cc4)cs3)n2)cc1
inactive: [1] 4.25% | [2] -0.95% | [3] 0.7% | [4] -8.35% | [5] 7.7% | [6] 1.4%

C[n+]1c(/C=C\C=C\N2CCCCC2)sc2ccccc21
inactive: [1] 28.7% | [2] 14.6% | [3] 34.4% | [4] 2.45% | [5] 31.6% | [6] 27.9%

CN(C)c1ccc2nc3ccc(=[N+](C)C)cc-3oc2c1
inactive: [1] -27.8% | [2] -12.4% | [3] -27.7% | [4] -250% | [5] 6.1% | [6] -12%

S=C(NCc1ccccc1)N1CCC(CCCC2CCN(C(=S)NCc3ccccc3)CC2)CC1
inactive: [1] -9.45% | [2] -32.1% | [3] -3.6% | [4] 6% | [5] 2.85% | [6] -7.35%

CC(=O)NC(O)C(Cl)Cl (centres undefined)
inactive: [1] -14.7% | [2] -6.05% | [3] -6.95% | [4] -23.3% | [5] -5.7% | [6] -14.2%

COC(=O)c1ccccc1C(=O)c1c(C)cc(C)cc1C
inactive: [1] 13.8% | [2] 28.2% | [3] 34.1% | [4] -64% | [5] 46.9% | [6] 50.3%

NC(=S)N/N=C/c1ccc(OC(=O)COc2ccc(Cl)cc2)cn1
inactive: [1] 5.65% | [2] 7.85% | [3] 31.4% | [4] -1.25% | [5] 4.2% | [6] 9.5%

CCCC(OC(C)=O)c1ccc2c(c1)OCO2 (centres undefined)
inactive: [1] 26.4% | [2] 27.5% | [3] 17.3% | [4] -12% | [5] 20.9% | [6] 29.2%

N#C/C(=C\NC(=S)N=Nc1c(O)[nH]c2ccccc12)c1nc2ccccc2s1
inactive: [1] 10.1% | [2] 2.3% | [3] 29.1% | [4] -10.1% | [5] 17.9% | [6] 14.5%

C=CCOc1ccc(Cl)cc1Cl
inactive: [1] 1.65% | [2] -4.4% | [3] -0.45% | [4] 4.6% | [5] 6.65% | [6] -1.75%

C=CCC(O)C=C (centres undefined)
inactive: [1] 10.3% | [2] -14.9% | [3] 5.4% | [4] -0.8% | [5] -5.35% | [6] 12.4%

CCCCCCCCNC(=O)C(C)C
inactive: [1] -13.9% | [2] 30.1% | [3] -2.15% | [4] -42.1% | [5] -18.6% | [6] -11.9%

CCCCCCCCCCCCCCCCCCSC(=N)N
inactive: [1] 45.9% | [2] -16.7% | [3] -9.1% | [4] -116% | [5] 29.3% | [6] 27.9%

CCOP(=O)(OCC)/C(=C\N1C(=O)CC(=O)NC1=S)C(=O)OC
inactive: [1] -29.9% | [2] -31.4% | [3] -18.9% | [4] 7.6% | [5] -6.45% | [6] -5.55%

CC1(C)OC2C(CO)OC(n3ccc(=O)[nH]c3=O)C2O1 (centres undefined)
inactive: [1] 1.9% | [2] 0.9% | [3] -12.3% | [4] -7.3% | [5] 10.5% | [6] -4.35%

Cc1ccc([N+](=O)[O-])c(C)n1
inactive: [1] 19.1% | [2] -23.1% | [3] 6.2% | [4] 27.1% | [5] -4.4% | [6] 23.4%

Cc1ccc(S(=O)(=O)NC(=O)NCCSSCCNC(=O)NS(=O)(=O)c2ccc(C)cc2)cc1
inactive: [1] 10.6% | [2] -7.35% | [3] 12.6% | [4] -1% | [5] 18.6% | [6] 7.95%

O=S1(=O)c2ccccc2Oc2ccccc21
inactive: [1] -26.2% | [2] -19.4% | [3] -23.7% | [4] 16.6% | [5] 3.4% | [6] -14.6%

Nc1ccc2ccccc2c1-c1c(N)ccc2ccccc12
inactive: [1] 14.8% | [2] 2.45% | [3] -2.05% | [4] 1.1% | [5] 0.75% | [6] -2.65%

Cc1ccc2nc(N)nnc2c1
inactive: [1] -5.9% | [2] -34.1% | [3] 3.9% | [4] 20.8% | [5] -17.1% | [6] -3.15%

CN(C(=S)S(=O)(=O)C12CC3CC(CC(C3)C1)C2)c1ccccc1
inactive: [1] 28.8% | [2] 4.7% | [3] 4.35% | [4] -11.5% | [5] 17.5% | [6] -24.9%

CCOC(=O)C(C#N)=C1CCN(C)CC1
inactive: [1] 8.45% | [2] -4.75% | [3] -0.75% | [4] 10.2% | [5] -27.4% | [6] -5.6%

Cc1ccc(N2C(=O)c3cccc4c(N)c(S(=O)(=O)O)cc(c34)C2=O)cc1
inactive: [1] -33.5% | [2] -18.2% | [3] -24.7% | [4] -6.8% | [5] -13.7% | [6] -28.4%

O=S(Cc1ccccc1)/C(=C/NC(=S)Nc1cc(Cl)ccc1Cl)c1ccccc1 (centres undefined)
inactive: [1] 3.6% | [2] 7.05% | [3] 14.4% | [4] 5.6% | [5] 5.35% | [6] 7.1%

O=C(O)CCCCCNC(=O)OCc1ccccc1
inactive: [1] 17.7% | [2] -41.9% | [3] 16.7% | [4] 29.9% | [5] 3.25% | [6] 9.3%

CCC(=O)Oc1ccc2ccccc2c1
inactive: [1] 49.4% | [2] 32.8% | [3] 28.5% | [4] 14.8% | [5] 17.4% | [6] 29.8%

O=C(O)c1cc(I)ccc1O
inactive: [1] -6.65% | [2] -0.3% | [3] -1.25% | [4] -33.8% | [5] -12.7% | [6] 26.9%

CCN1CCCC(N2c3ccccc3Sc3ccccc32)C1 (centres undefined)
inactive: [1] -9.15% | [2] -15.2% | [3] 8% | [4] -58.8% | [5] 8.5% | [6] -4%

O=C1NC(=O)C(c2ccccc2)O1 (centres undefined)
inactive: [1] -3.9% | [2] -12.1% | [3] 1.15% | [4] 14.7% | [5] 18.8% | [6] 10.8%

Cc1cc(NC(=O)c2ccccc2)c(Cl)cc1N
inactive: [1] -26.4% | [2] -33.9% | [3] -11.9% | [4] -13.4% | [5] -21% | [6] -7.95%
